# Laboratory results published in PubChem BioAssay (EPA / NIEHS).
# Records with an inconclusive call do not appear. Calls of active or inactive are those of the source. Rule for the calls: active = hit-call score of the fitted dose curve at least 0.9, where 1 is the maximum; inconclusive = response in the unintended direction; inactive = score below 0.9.
# Legend:
# [1] = molecular target: human Thromboxane A2 Receptor (TXA2), TBXA2R (gene 6915) (UniProt P21731); assay: NVS_GPCR_hTXA2: NovaScreen (NVS) G Protein-Coupled Receptor Assay for human Thromboxane A2 Receptor (TXA2) (AID 2283282);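 note: actives reduce bound radioligand signal relative to DMSO baseline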
# human Thromboxane A2 Receptor (TXA2), TBXA2R (gene 6915), sequence (P21731 whole entry, looked up): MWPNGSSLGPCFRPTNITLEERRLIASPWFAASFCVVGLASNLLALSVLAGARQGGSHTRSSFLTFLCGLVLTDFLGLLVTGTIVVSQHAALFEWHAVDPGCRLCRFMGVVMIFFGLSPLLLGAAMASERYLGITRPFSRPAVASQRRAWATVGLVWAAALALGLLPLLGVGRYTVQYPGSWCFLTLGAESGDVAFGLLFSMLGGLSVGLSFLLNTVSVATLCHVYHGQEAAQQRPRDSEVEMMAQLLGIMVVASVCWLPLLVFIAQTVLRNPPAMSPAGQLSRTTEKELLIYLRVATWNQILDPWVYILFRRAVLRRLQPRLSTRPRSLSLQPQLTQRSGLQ
# Procedure, shortened: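 Biochem binding, human platelets, cell-free; competitive radioligand displacement; 1 h; filter radiodetection. 25 uM duplicate primary, conc. series secondary; DMSO neg. ctrl.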
# [2] = molecular target: human Opioid Receptor Delta 1 (Opiate D1), OPRD1 (gene 4985) (UniProt P41143); assay: NVS_GPCR_hOpiate_D1: NovaScreen (NVS) G Protein-Coupled Receptor Assay for human Opioid Receptor Delta 1 (Opiate D1) (AID 2283280)
# human Opioid Receptor Delta 1 (Opiate D1), OPRD1 (gene 4985), sequence (P41143 whole entry, looked up): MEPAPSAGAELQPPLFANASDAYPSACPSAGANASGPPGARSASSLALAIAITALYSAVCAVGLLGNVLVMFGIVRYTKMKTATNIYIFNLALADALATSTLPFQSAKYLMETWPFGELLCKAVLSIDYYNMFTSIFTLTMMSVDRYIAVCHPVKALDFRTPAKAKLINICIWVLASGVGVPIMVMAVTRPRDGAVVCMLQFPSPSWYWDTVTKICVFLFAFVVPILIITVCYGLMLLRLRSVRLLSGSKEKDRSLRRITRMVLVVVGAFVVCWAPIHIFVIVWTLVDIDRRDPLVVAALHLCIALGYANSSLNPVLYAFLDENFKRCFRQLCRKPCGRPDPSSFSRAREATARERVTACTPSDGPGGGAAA
# Procedure, shortened: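 Radioligand displacement on membranes from CHO cells expressing the receptor, read by filter scintillation counting 1 h after dosing. Duplicate single-point screen at 25 uM, then concentration series for actives; loss of signal versus DMSO.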
# [3] = system: rabbit Platelet Activating Factor Receptor (PAF), gene 100354046; assay: NVS_GPCR_rabPAF: NovaScreen (NVS) G Protein-Coupled Receptor Assay for rabbit Platelet Activating Factor Receptor (PAF) (AID 2283287)
# Procedure, shortened: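 Rabbit platelet membrane preparation; radioligand displacement read by filter-based scintillation counting 1 h after dosing, loss of signal versus DMSO. Primary screen in duplicate at 25 uM, actives followed up in concentration series.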
# [4] = molecular target: human Purinergic Receptor P2Y, P2RY1 (gene 5028) (UniProt P47900); assay: NVS_GPCR_hPY2: NovaScreen (NVS) G Protein-Coupled Receptor Assay for human Purinergic Receptor P2Y (AID 2283281)
# human Purinergic Receptor P2Y, P2RY1 (gene 5028), sequence (P47900 whole entry, looked up): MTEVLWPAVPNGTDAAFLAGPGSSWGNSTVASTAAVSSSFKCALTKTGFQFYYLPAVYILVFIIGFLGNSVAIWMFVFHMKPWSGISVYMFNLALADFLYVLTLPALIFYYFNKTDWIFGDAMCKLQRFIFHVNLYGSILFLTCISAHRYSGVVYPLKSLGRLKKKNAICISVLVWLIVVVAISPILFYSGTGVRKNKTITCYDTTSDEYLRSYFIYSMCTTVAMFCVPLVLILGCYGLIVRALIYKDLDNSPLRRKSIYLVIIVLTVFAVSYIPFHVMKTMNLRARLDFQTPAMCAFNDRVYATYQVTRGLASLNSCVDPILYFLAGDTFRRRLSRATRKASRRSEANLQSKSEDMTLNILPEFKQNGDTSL
# Protocol: NVS_GPCR_hPY2 is a biochemical, single-readout assay that uses extracted gene-proteins from U937 in a cell-free assay. Measurements were taken 1 hour after chemical dosing in a 48-well plate.NVS_GPCR_hPY2 is one of one assay component(s) measured or calculated from the NVS_GPCR_hPY2 assay. It is designed to make measurements of radioligand binding, a form of binding reporter, as detected with scintillation counting signals by Filter-based radiodetection technology.Data from the assay component NVS_GPCR_hPY2 was analyzed into 1 assay endpoint. This assay endpoint, NVS_GPCR_hPY2, was analyzed in the positive analysis fitting direction relative to DMSO as the negative control and baseline of activity. Using a type of binding reporter, loss-of-signal activity can be used to understand changes in the binding as they relate to the gene P2RY1. Furthermore, this assay endpoint can be referred to as a primary readout, because the performed assay has only produced 1 assay endpoint. To generalize the intended target to other relatable targets, this assay endpoint is annotated to the gpcr intended target family, where the subfamily is rhodopsin-like receptor.
# (§1) Binding assays used specific radioligands (tritiated, iodinated) with non-radioactive competitive displacement ligands in agonist or antagonist protocols (as indicated) and various reference compounds and inhibitors to titrate specific binding to receptors and transporters. Most enzyme assays (CYPs, kinases, phosphatases, proteases, HDACs) used recombinant protein and specific substrates (fluorescence mostly, some colorimetric and radioactive) and inhibitors, followed by a biochemical separation of substrate and product. All assays for the biochemical HTS were initially run in duplicate at a single concentration (10 uM for CYP450 assays and 25 uM for all others). Assay-chemical combinations meeting a pre-defined threshold (e.g., 30% inhibition and other criteria defined below) were then run in singleton concentration-response format with maximum concentration of 20 uM for CYPs and 50 uM for all others. Each assay was run with positive and negative controls, and concurrent controls on every plate. The follow-up (secondary) screen tested active chemical-pairs in concentration series, as well as a few additional assays not tested in the primary screen, some selected negative inactives, and several cases re-run in the concentration series for confirmatory purposes.
# [5] = molecular target: human Orphanin, Opioid Related Nociceptin Receptor 1 (ORL1), OPRL1 (gene 4987) (UniProt P41146); assay: NVS_GPCR_hORL1: NovaScreen (NVS) G Protein-Coupled Receptor Assay for human Orphanin, Opioid Related Nociceptin Receptor 1 (ORL1) (AID 2283283)
# human Orphanin, Opioid Related Nociceptin Receptor 1 (ORL1), OPRL1 (gene 4987), sequence (P41146 whole entry, looked up): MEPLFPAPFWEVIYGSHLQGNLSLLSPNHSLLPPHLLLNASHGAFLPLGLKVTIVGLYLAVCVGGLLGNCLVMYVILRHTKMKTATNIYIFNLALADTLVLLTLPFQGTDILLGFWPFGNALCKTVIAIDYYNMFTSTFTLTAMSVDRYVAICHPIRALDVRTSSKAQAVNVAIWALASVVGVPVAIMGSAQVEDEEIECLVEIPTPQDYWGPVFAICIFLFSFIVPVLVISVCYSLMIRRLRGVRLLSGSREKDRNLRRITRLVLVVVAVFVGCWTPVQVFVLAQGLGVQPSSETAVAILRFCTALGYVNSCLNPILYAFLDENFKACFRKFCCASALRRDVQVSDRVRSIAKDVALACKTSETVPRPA
# Procedure, shortened: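 Filter-based radioligand displacement with receptor extracted from HEK293 cells, read 1 hour after dosing by scintillation counting. Duplicate single-point screen at 25 uM; qualifying chemicals then run in concentration-response to 50 uM, analysed relative to DMSO.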
# [6] = system: 5-hydroxytryptamine receptor 2C (pig); assay: NVS_GPCR_p5HT2C: NovaScreen (NVS) G Protein-Coupled Receptor Assay for pig Serotonin, 5-Hydroxytryptamine Receptor 2C (5HT2C) (AID 2283288)
# Protocol: NVS_GPCR_p5HT2C is a biochemical, single-readout assay that uses extracted gene-proteins from Pig choroid plexus membranes in a tissue-based cell-free assay. Measurements were taken 1 hour after chemical dosing in a 48-well plate.NVS_GPCR_p5HT2C is one of one assay component(s) measured or calculated from the NVS_GPCR_p5HT2C assay. It is designed to make measurements of radioligand binding, a form of binding reporter, as detected with scintillation counting signals by Filter-based radiodetection technology.Data from the assay component NVS_GPCR_p5HT2C was analyzed into 1 assay endpoint. This assay endpoint, NVS_GPCR_p5HT2C, was analyzed in the positive analysis fitting direction relative to DMSO as the negative control and baseline of activity. Using a type of binding reporter, loss-of-signal activity can be used to understand changes in the binding as they relate to the gene HTR2C. Furthermore, this assay endpoint can be referred to as a primary readout, because the performed assay has only produced 1 assay endpoint. To generalize the intended target to other relatable targets, this assay endpoint is annotated to the gpcr intended target family, where the subfamily is rhodopsin-like receptor.
# as §1, with “Assay-chemical combinations meeting a pre-defined threshold (e.g., 30% inhibition and other criteria defined below) were then run in singleton concentration-response format with maximum concentration of 20 uM for CYPs and 50 uM for all others.” left out
# [7] = molecular target: rat Serotonin, 5-Hydroxytryptamine Receptor 1 (5HT1), Non-Selective Binding, Htr1a (gene 24473) (UniProt P19327); assay: NVS_GPCR_r5HT1_NonSelective: NovaScreen (NVS) G Protein-Coupled Receptor Assay for rat Serotonin, 5-Hydroxytryptamine Receptor 1 (5HT1), Non-Selective Binding (AID 2283286)
# rat Serotonin, 5-Hydroxytryptamine Receptor 1 (5HT1), Non-Selective Binding, Htr1a (gene 24473), sequence (P19327 whole entry, looked up): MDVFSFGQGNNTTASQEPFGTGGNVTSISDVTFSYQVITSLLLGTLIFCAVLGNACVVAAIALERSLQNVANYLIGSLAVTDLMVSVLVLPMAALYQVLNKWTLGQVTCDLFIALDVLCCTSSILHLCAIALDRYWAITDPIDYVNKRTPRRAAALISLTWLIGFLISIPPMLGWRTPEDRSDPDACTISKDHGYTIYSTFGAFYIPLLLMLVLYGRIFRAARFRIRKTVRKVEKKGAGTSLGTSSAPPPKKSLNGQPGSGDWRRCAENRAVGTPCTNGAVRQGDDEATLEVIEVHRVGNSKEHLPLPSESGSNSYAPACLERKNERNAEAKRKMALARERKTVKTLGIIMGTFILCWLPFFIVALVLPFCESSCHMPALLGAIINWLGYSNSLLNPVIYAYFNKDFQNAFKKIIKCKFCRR
# Procedure, shortened: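 Rat cortical membranes, radioligand displacement, 1 h incubation, read by filter scintillation. Primary screen in duplicate at 25 uM. Hits (e.g. ≥30% inhibition) went to concentration-response up to 50 uM, fitted as loss of binding versus DMSO.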
# [8] = molecular target: mouse Cholecystokinin, CCK1 Receptor (CCKA), Cckar (gene 12425) (UniProt O08786); assay: NVS_GPCR_mCCKAPeripheral: NovaScreen (NVS) G Protein-Coupled Receptor Assay for mouse Cholecystokinin, CCK1 Receptor (CCKA) (AID 2283285)
# mouse Cholecystokinin, CCK1 Receptor (CCKA), Cckar (gene 12425), sequence (O08786 whole entry, looked up): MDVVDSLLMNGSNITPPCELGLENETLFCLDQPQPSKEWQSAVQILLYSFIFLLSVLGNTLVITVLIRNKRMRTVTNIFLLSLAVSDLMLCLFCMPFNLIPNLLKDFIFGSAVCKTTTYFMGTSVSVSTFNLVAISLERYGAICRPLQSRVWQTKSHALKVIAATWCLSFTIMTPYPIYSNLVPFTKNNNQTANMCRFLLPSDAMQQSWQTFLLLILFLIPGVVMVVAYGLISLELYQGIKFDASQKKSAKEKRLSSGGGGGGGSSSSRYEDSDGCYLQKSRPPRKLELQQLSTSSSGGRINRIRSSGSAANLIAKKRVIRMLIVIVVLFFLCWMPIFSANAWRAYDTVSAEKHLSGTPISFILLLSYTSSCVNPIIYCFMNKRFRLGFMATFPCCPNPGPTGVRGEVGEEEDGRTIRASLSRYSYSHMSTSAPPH
# Protocol: NVS_GPCR_mCCKAPeripheral is a biochemical, single-readout assay that uses extracted gene-proteins from Mouse pancreatic membranes in a tissue-based cell-free assay. Measurements were taken 2 hours after chemical dosing in a 96-well plate.NVS_GPCR_mCCKAPeripheral is one of one assay component(s) measured or calculated from the NVS_GPCR_mCCKAPeripheral assay. It is designed to make measurements of radioligand binding, a form of binding reporter, as detected with scintillation counting signals by Filter-based radiodetection technology.Data from the assay component NVS_GPCR_mCCKAPeripheral was analyzed into 1 assay endpoint. This assay endpoint, NVS_GPCR_mCCKAPeripheral, was analyzed in the positive analysis fitting direction relative to DMSO as the negative control and baseline of activity. Using a type of binding reporter, loss-of-signal activity can be used to understand changes in the binding as they relate to the gene Cckar. Furthermore, this assay endpoint can be referred to as a primary readout, because the performed assay has only produced 1 assay endpoint. To generalize the intended target to other relatable targets, this assay endpoint is annotated to the gpcr intended target family, where the subfamily is rhodopsin-like receptor. […]
# [9] = molecular target: human Neurotensin Receptor (NTS), NTSR1 (gene 4923) (UniProt P30989); assay: NVS_GPCR_hNTS: NovaScreen (NVS) G Protein-Coupled Receptor Assay for human Neurotensin Receptor (NTS) (AID 2283279)
# human Neurotensin Receptor (NTS), NTSR1 (gene 4923), sequence (P30989 whole entry, looked up): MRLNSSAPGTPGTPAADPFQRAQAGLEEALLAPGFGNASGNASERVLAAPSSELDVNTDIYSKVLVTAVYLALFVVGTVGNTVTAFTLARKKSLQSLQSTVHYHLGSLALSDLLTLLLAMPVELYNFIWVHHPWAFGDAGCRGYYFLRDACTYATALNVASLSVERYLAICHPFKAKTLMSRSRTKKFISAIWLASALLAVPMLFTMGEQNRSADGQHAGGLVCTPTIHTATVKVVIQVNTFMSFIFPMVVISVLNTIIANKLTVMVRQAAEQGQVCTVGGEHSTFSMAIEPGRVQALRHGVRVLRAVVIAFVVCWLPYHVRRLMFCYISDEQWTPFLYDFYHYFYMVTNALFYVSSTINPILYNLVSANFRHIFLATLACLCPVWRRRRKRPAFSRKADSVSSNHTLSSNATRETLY
# Procedure, shortened: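 Radioligand displacement on human NTSR1 protein from CHO cells, cell-free, 1 h, filter-based scintillation counting. Primary screen at 25 uM in duplicate; hits rerun in concentration-response up to 50 uM.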
# [10] = molecular target: human Vasopressin 1A Receptor (V1A), AVPR1A (gene 552) (UniProt P37288); assay: NVS_GPCR_hV1A: NovaScreen (NVS) G Protein-Coupled Receptor Assay for human Vasopressin 1A Receptor (V1A) (AID 2283284)
# human Vasopressin 1A Receptor (V1A), AVPR1A (gene 552), sequence (P37288 whole entry, looked up): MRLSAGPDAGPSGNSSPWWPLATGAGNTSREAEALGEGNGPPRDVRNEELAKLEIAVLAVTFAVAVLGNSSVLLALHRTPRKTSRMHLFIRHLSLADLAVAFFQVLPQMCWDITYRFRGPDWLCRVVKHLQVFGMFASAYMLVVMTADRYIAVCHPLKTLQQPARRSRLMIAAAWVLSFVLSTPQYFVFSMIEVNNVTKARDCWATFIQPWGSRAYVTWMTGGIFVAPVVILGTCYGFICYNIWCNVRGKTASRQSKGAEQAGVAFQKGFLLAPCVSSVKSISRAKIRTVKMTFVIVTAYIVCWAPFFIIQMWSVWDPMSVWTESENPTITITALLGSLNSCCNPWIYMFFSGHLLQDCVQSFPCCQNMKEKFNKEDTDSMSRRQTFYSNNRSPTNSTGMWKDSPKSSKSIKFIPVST
# Procedure, shortened: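 Cell-free radioligand displacement on human platelet preparations, 1.5 h incubation, filter-based scintillation counting. Chemicals first tested in duplicate at 25 uM; actives then run in concentration-response up to 50 uM, loss of signal fitted against DMSO.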
smiles,measurement,setting,value
C[Si]1(C)O[Si](C)(C)O[Si](C)(C)O[Si](C)(C)O1,outcome,[1],inactive
CNCc1cc(F)ccc1Oc1ccc(Cl)c(Cl)c1,outcome,[1],inactive
COc1ccc(S(=O)(=O)N2C(=O)[C@@](c3ccccc3OC)(N3C[C@H](O)C[C@H]3C(=O)N(C)C)c3cc(Cl)ccc32)c(OC)c1,outcome,[2],inactive
same,outcome,[1],inactive
same,AC50,[3],12.3 µM (active)
Cc1oc(-c2ccccc2)nc1CCOc1cccc2c1ccn2CCC(=O)O,AC50,[1],1.33 µM (active)
CC1(C)CC(N=C=O)CC(C)(CN=C=O)C1 (stereo unspecified),outcome,[2],inactive
O=C(O)CCCCC(=O)O,outcome,[4],inactive
Cc1cccc(Nc2cc(Cl)nc(SCC(=O)O)n2)c1C,AC50,[1],5.03 µM (active)
CCOC(=O)CCC(=O)OCC,outcome,[4],inactive
same,outcome,[5],inactive
same,outcome,[6],inactive
C=CCc1ccc(O)c(OC)c1,outcome,[6],inactive
Nc1ccc2c(c1)C(=O)c1ccccc1C2=O,AC50,[2],38.4 µM (active)
COc1cc(S(=O)(=O)O)c(C)cc1N=Nc1c(O)ccc2cc(S(=O)(=O)O)ccc12,AC50,[2],30 µM (active)
same,AC50,[7],17.1 µM (active)
C=CCOC(=O)c1ccccc1C(=O)OCC=C,AC50,[6],25 µM (active)
Cc1c(C(=O)O)c(O)cc2c1C(=O)c1c(O)c([C@@H]3O[C@H](CO)[C@@H](O)[C@H](O)[C@H]3O)c(O)c(O)c1C2=O,outcome,[7],inactive
CCCCCCCCCCCC(=O)OC,outcome,[4],inactive
O=C(N[C@@H](Cc1ccccc1)[C@@H](O)C(=O)N1C[C@@H](O)[C@@H](O)C1)c1cc2cc(Cl)ccc2[nH]1,AC50,[8],11.9 µM (active)
Nc1ccccc1N,outcome,[7],inactive
Cc1cccc(C)c1O,outcome,[9],inactive
same,outcome,[10],inactive
COCCOC[C@H](CC1(C(=O)NC2CCC(C(=O)O)CC2)CCCC1)C(=O)Oc1ccc2c(c1)CCC2 (stereo partly specified),outcome,[5],inactive
same,outcome,[7],inactive
Oc1ccc2c(c1)OC[C@@H](N1CCC(O)(c3ccc(F)cc3)CC1)[C@H]2O,outcome,[6],inactive
CN1CCN(Cc2cc(-c3ccc4[nH]c(=O)oc4c3)co2)[C@@H](c2ccc(F)cc2)C1,outcome,[3],inactive
same,AC50,[6],0.25 µM (active)
Nc1nc(N)c2nc(CNc3ccc(C(=O)N[C@@H](CCC(=O)O)C(=O)O)cc3)cnc2n1,outcome,[2],inactive
CCCCC(CC)COC(=O)CC(C(=O)OCC(CC)CCCC)S(=O)(=O)O (stereo unspecified),AC50,[2],10.3 µM (active)
same,AC50,[4],7.46 µM (active)
same,AC50,[1],8.9 µM (active)
same,AC50,[5],15.9 µM (active)
same,AC50,[6],32.4 µM (active)
CCc1c(C(=O)NN2CCCCC2)nn(-c2ccc(Cl)cc2Cl)c1-c1ccc(Br)cc1,outcome,[2],inactive
CC(C)(C)c1cc(O)c(C(C)(C)C)cc1O,outcome,[1],inactive
NCCO,AC50,[9],37.9 µM (active)
NC(=O)Cn1c(=O)cc(CCN2CCN(c3nccc4sccc34)CC2)c2ccc(F)cc21,AC50,[7],0.47 µM (active)
same,AC50,[6],0.00974 µM (active)
COc1cc(-c2nc(NC(=O)c3cc4cc(C)cc(C)c4n3CC(=O)O)sc2CCC2CCCCC2)c(OC)cc1Cl,outcome,[1],inactive
same,AC50,[8],0.178 µM (active)
